WT yeast gro inh = growth inhibition of WT strain, primary screen, mitochondrial fusion inhibitor project, WT and mutant strains, chemical genetic; inhibition, % at 10 µM; mitochondrial fusion phenotypic screen; AID 1362, 2008; 2.1% of 190,000 active; in the data active means inhibition above about 58%; tested in S. cerevisiae
RAM network inh = inhibitors of the yeast RAM network, primary screen, dse1pr::URA3 reporter, 5-FOA selection; S. cerevisiae dse1pr::URA3 reporter, 5-FOA growth OD615, 2 d; analog-sensitive cbk1-as2 kinase mutant strain; inhibition, % at 50 µM; 1.8% of 190,000 active; AID 868, 2007;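 active means inhibition above a set limit, 3 SD over mean compound inhibition, cut at about 8.4% in these data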;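 further: 0% = DMSO-only wells with no growth and 100% = 10 µM 1-NA-PP1 full growth; inhibition rescues growth on 5-FOA so higher OD means more RAM inhibition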
CHOP inhibitor = inhibitors of CHOP promoter induction, primary screen, cell-based, unfolded protein response, luciferase reporter. CHO-K1 CHOP-promoter luciferase, tunicamycin-induced, 15-18 h. inhibition, % at 10 µM. 3.8% of 220,000 active. AID 2732, 2010;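 active means compounds that reduced the stress-induced luciferase reporter signal by more than about 70% of percent inhibition, limit read from the data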;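 further: 0% = tunicamycin plus vehicle and 100% = wells without tunicamycin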
Lmaj promast = Leishmania major promastigote growth inhibition, primary screen | Leishmania major promastigotes, resazurin fluorescence viability | inhibition, % at 10 µM | 9% of 200,000 active; in the data active means inhibition above about 50%;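 further: promastigotes grown with compound for 44 hours at 28 °C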
An asterisk follows results filed as active; nt = no result given. Only some compounds are listed: those with a hit (about 13% of all), similar ones and a draw of the others.

SMILES | WT yeast gro inh | RAM network inh | CHOP inhibitor | Lmaj promast
Cc1cc(C)nc(N/N=C/c2ccccc2)n1 | 1 | 0 | 37 | -4
CC1CCCCC1NCc1cccc([N+](=O)[O-])c1 (centres undefined) | 2 | 0 | -17 | 83*
CCOC(=O)C1(CC2CC2)CCN(Cc2ccc3cccc(F)c3n2)CC1 | 5 | 1 | 56 | 8
C=CCn1c(=N)n(CC(=O)c2ccc(Br)s2)c2ccccc21 | 21 | 2 | 1 | 97*
Fc1ccc(-c2cc(C(F)(F)F)nc(NCc3cccs3)n2)cc1 | -6 | 7 | 72* | -6
C=CCNC(=O)c1ccc([N+](=O)[O-])c(Cl)c1 | -1 | 0 | 16 | 1
CC(C)(C)c1cccc(/C=N/O)c1O | 7 | -2 | 75* | 52*
COc1cc(C(=O)NNC(=S)NC(=O)/C=C/c2ccccc2)cc(OC)c1OC | nt | nt | 8 | nt
O=C(NC(=S)NCC1CCCO1)c1ccc(Cl)cc1 (centres undefined) | -18 | -1 | 5 | 8
O=C(NCc1ccc(F)cc1)C(=O)Nc1nc(C23CC4CC(CC(C4)C2)C3)cs1 | 44 | 1 | 13 | 25
COc1ccc(OC)c(NC(=O)c2cc3ccccc3o2)c1 | -5 | -1 | 30 | -6
OCCC1CN(Cc2cccn2-c2cccnc2)CCN1C1CCCCC1 (centres undefined) | 3 | 0 | 0 | -1
CCC(=O)NC(Nc1nc(C)cs1)(C(=O)OC)C(F)(F)F (centres undefined) | 3 | 1 | -4 | -4
Cc1ccc2c(c1)c1c3n2CCN(C(=O)C2CC2)C3CCC1 (centres undefined) | 8 | 0 | 52 | -5
COc1cccc(NC(=O)Nc2ccc(C(C)(C)C)cc2)c1 | 63* | 9.9* | 93* | 1
O=c1[nH]c(CSc2ncc(C(F)(F)F)cc2Cl)nc2ccccc12 | 4 | 3 | -4 | -1
CCn1c(SCc2ccc(OC)cc2)nnc1-c1ccncc1 | -5 | -1 | 0 | -5
Cn1cc(Cl)c(C(=O)OCC(=O)Nc2nc(-c3ccc(Br)cc3)cs2)n1 | 26 | 1 | -8 | 100*
CCNC(=O)COc1cccc(C(=O)NCc2ccccc2)c1 | -8 | 0 | 1 | 51*
NC(C(=O)O)C(c1ccccc1)C(F)F (centres undefined) | nt | nt | -2 | nt
O=C(COC(=O)C1Cc2ccccc2CN1C(=O)c1ccccc1)Nc1ccc(SC(F)F)cc1 (centres undefined) | -7 | 4 | 40 | -2
O=C(O)c1ccccc1-c1nc2cc(Cl)ccc2c(=O)n1O | -12 | -1 | 8 | -16
COc1cc2c(cc1OC)-c1cc3ccc4c(c3c[n+]1CC2)OCO4 | 60* | 1 | -5 | 13
O=C(Nc1ccccc1)C1=C[C@H](c2ccc3c(c2)OCO3)C[C@H](OCc2ccc(CO)cc2)O1 | 23 | 9.4* | 8 | 12
CCCCn1c(/C=N/Nc2nc3ccccc3[nH]2)nc2ccccc21 | 28 | 0 | -39 | 100*
SMILES | WT yeast gro inh | RAM network inh | CHOP inhibitor | Lmaj promast
Cc1ccc(S(=O)(=O)NCc2ccncc2)c(C)c1C | -6 | 0 | 50 | -2
Cc1ccc(N2CN=C3SCC(=O)N3C2)cc1C | 1 | 2 | 4 | 1
Cc1ccc(NS(=O)(=O)c2cc3c4c(cccc4c2)C(=O)NC3=O)cc1C | nt | nt | 45 | nt
CCCS(=O)(=O)c1nc(S(=O)(=O)c2ccc(C)cc2)c(N2CCc3ccccc3C2)s1 | -10 | 2 | 17 | 61*
Cc1cc(C)c(NC(=O)/C(=C/c2ccco2)c2ccccc2)c(C)c1 | 7 | 4 | 9 | 59*
CCCCCCOc1ccc(N2C(=O)CC(N3CCN(CCN=CC4C(=O)CC(C)(C)CC4=O)CC3)C2=O)cc1 (centres undefined) | 0 | 0 | 71* | 1
CCn1nc(C)c(CNC(=O)CCc2nnc(Cc3c[nH]c4ccccc34)o2)c1C | 11 | -1 | 42 | 3
CCCc1nn(C)c(C(=O)Nc2ccccc2)c1Cl | -2 | 3 | 3 | -6
CCOC(=O)C1CCCN(c2oc(-c3ccc(OC)cc3)nc2C#N)C1 (centres undefined) | 0 | 8.8* | -22 | 27
NC(=O)C1CCN(CCC(=O)Nc2ccc(Br)cc2)CC1 | 0 | 2 | -16 | -1
CCN(CC)CCn1c(=S)[nH]c2cc(C(=O)N3CC=C(c4ccccc4)CC3)ccc2c1=O | 5 | 1 | 21 | 20
COC(=O)c1ccc(NC(=O)CN(c2ccc3c(c2)OCO3)S(C)(=O)=O)cc1 | -25 | 0 | -4 | 64*
COc1cc(SC)ccc1C(=O)Nc1c(C)cccc1C | 12 | 2 | 44 | 27
O=C(COC(=O)c1ccc2c(c1)C(=O)N(Cc1ccncc1)C2=O)Nc1ccccc1[N+](=O)[O-] | -1 | 2 | -16 | 54*
CC(C)n1c(SCC(=O)N2c3ccccc3Sc3ccccc32)nc2c1c(=O)n(C)c(=O)n2C | 13 | 5 | 42 | 60*
S=C(NCc1ccco1)N1CCN(c2ccc(Cl)cc2)CC1 | 11 | 4 | 18 | -3
CC[n+]1c(/C=C/c2c[nH]c3ccccc23)ccc2cc(C)ccc21 | 76* | 0 | 75* | 100*
Clc1ccc(NC2(c3nnnn3C3CCCCC3)CCCCC2)cc1 | -8 | 3 | -11 | 3
Cc1cc(C)n(-c2nc(NCCC(C)C)c3c4c(sc3n2)COC(C)(C)C4)n1 | 80* | 0 | 44 | 71*
COc1ccc(NC(=S)NCCSc2ccc(Cl)cc2)c(OC)c1 | 73* | 5 | 67 | 100*
CC(=O)c1ccc(OCc2cc([N+](=O)[O-])cc3c2OCOC3)cc1 | -2 | 6 | 4 | 75*
O=Cc1cc2ccccc2nc1SCc1ccc(Cl)c(Cl)c1 | 19 | 8.6* | -8 | 95*
CCC(=O)NC(=S)Nc1c(C)cc(Br)cc1C | 10 | 1 | 13 | 6
Cc1cc(OC(C)C)c2c(-c3ccccc3)cc(=O)oc2c1 | -7 | 4 | 79* | 8
Cc1ccc(NC(=O)/C(=C/c2cccs2)NC(=O)c2ccco2)c(C)c1 | -2 | -1 | -3 | -5
SMILES | WT yeast gro inh | RAM network inh | CHOP inhibitor | Lmaj promast
Cc1ccc(C2=NOC(=O)/C2=C\C=C\c2ccccc2)cc1 | 28 | 6 | 90* | 100*
OCC1(Cc2ccccc2)CCN(C2CCN(c3ccc(F)c(F)c3)CC2)CC1 | -23 | -1 | 19 | 98*
CCC(C)NCC(O)COCc1ccc(Cl)cc1 (centres undefined) | -12 | 1 | -41 | 60*
Cc1cc(C)cc(-n2c(C)cc(C(=O)CSc3nnnn3C)c2C)c1 | -13 | 0 | 39 | 91*
O=C(Nc1cnn(Cc2ccc(F)cc2)c1)c1cnn2c(C(F)F)cc(-c3ccccc3)nc12 | nt | nt | 2 | nt
CC(=O)N1CCCc2cc(S(=O)(=O)N(C)CCC#N)ccc21 | nt | 0 | -32 | -5
Cc1cc(C)c(NC(=O)C(C)c2cccc(C(=O)c3ccccc3)c2)c(C)c1 (centres undefined) | 35 | 6 | 16 | 6
CCOC(=O)c1[nH]c2ccc(OC)cc2c1NC(=S)N1CCN(c2ccccn2)CC1 | 10 | 1 | -10 | 54*
O=C(/C(C=Nc1cc2c(oc1=O)CCCC2=O)=C(\O)c1ccccc1)c1ccccc1 | 6 | 5 | -2 | -2

Source: PubChem BioAssay (several laboratories)
